In the supplement of paper PMC9262897, “Low-cost anti-mycobacterial drug discovery using engineered E. coli” (Nature Communications, 2022):
Structures can show the parent of a compound that is named as a salt. ± gives the standard deviation of the averaged measurements.

Tests used:
Assay in all cases: growth (OD600 after 10 h); higher = more growth (less inhibition)
[1] = tested on: E. coli TESEC Alr+ wild-type control; settings: compound 0.1 mM; raw OD600 reference: median of DMSO wells 0.241, cell-free background 0.041
Method: (§1)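 TESEC Mtb Alr E. coli, or the Alr+ wild-type control, in 384-well plates with Prestwick library compounds at 0.1 mM and 1% DMSO, across arabinose induction levels of 1E3 to 1E7 nM. Growth is read as OD600 after 10 h at 37 °C in triplicate biological replicates.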

[2] = tested on: E. coli TESEC Mtb Alr; settings: compound 0.1 mM
Method: as §1

[3] = tested on: E. coli TESEC Mtb Asd; settings: compound 0.1 mM
Method: (§2)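 TESEC E. coli strains in which the native enzyme is deleted and replaced by arabinose-inducible Mtb Asd, DapB, CysH or TrpD, each grown in its selective medium. Strains were screened against the Prestwick library at 0.1 mM and 1% DMSO in 384-well format at low and high arabinose induction. Growth is read as OD600 after 10 h in triplicate.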

[4] = tested on: E. coli TESEC Mtb DapB; settings: compound 0.1 mM
Method: as §2

[5] = tested on: E. coli TESEC Alr+ wild-type control; settings: compound 0.1 mM; raw OD600 reference: median of DMSO wells 0.49, cell-free background 0.052
Method: (§3)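 TESEC Mtb Alr E. coli (ΔaraC ΔtolC ΔentC Δalr ΔdadX, arabinose-inducible Mtb Alr) or the Alr+ wild-type control strain, grown in defined M9-fructose medium without D-alanine in 96-well plates with Prestwick library compounds at 0.1 mM and 1% DMSO. Low Alr induction is 0.1 µM arabinose and high induction is 10 mM arabinose.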

[6] = tested on: E. coli TESEC Mtb Alr; settings: compound 0.1 mM; remark: listed apart in the source
Method: as §3

[7] = arabinose 1000 nM, raw OD600 reference: median of DMSO wells 0.294, cell-free background 0.041
[8] = arabinose 10000 nM, raw OD600 reference: median of DMSO wells 0.264, cell-free background 0.041
[9] = arabinose 100000 nM, raw OD600 reference: median of DMSO wells 0.201, cell-free background 0.041
[10] = arabinose 1000000 nM, raw OD600 reference: median of DMSO wells 0.193, cell-free background 0.041
[11] = arabinose 10000000 nM, raw OD600 reference: median of DMSO wells 0.146, cell-free background 0.041
[12] = arabinose induction (level): High, raw OD600 reference: median of DMSO wells 0.331, cell-free background 0.041
[13] = arabinose induction (level): Low, raw OD600 reference: median of DMSO wells 0.417, cell-free background 0.041
[14] = arabinose induction (level): High, raw OD600 reference: median of DMSO wells […], cell-free background 0.041
[15] = arabinose induction (level): Low, raw OD600 reference: median of DMSO wells 0.227, cell-free background 0.041
[16] = arabinose 100 nM, raw OD600 reference: median of DMSO wells 0.413, cell-free background 0.052
[17] = arabinose 10000000 nM, raw OD600 reference: median of DMSO wells […], cell-free background 0.052

SMILES | growth [1] | growth [2, 7] | growth [2, 8] | growth [2, 9] | growth [2, 10] | growth [2, 11] | growth [3, 12] | growth [3, 13] | growth [4, 14] | growth [4, 15] | growth [5] | growth [6, 16] | growth [6, 17]
NC1CCN(c2nc3c(cc2F)c(=O)c(C(=O)O)cn3-c2ccc(F)cc2F)C1 (configuration not stated) [Tosufloxacin hydrochloride] | 0.0572 ± 0.0069 | 0.048 ± 0.0026 | 0.0491 ± 0.00026 | 0.0552 ± 0.0018 | 0.0452 ± 0.0008 | 0.0575 ± 0.0043 | 0.054 ± 0.01 | 0.0575 ± 0.0039 | 0.05407 ± 0.0005 | 0.0526 ± 0.0037 | 0.0604 ± 0.0041 | 0.05307 ± 0.00025 | 0.0578 ± 0.0027
CC1(C)[C@H](C(=O)O)N2C(=O)C[C@H]2S1(=O)=O [Sulbactam] | 0.241 ± 0.0052 | 0.305 ± 0.0083 | 0.263 ± 0.0075 | 0.244 ± 0.009 | 0.202 ± 0.015 | 0.165 ± 0.01 | 0.39 ± 0.029 | 0.438 ± 0.016 | 0.2 ± 0.006 | 0.225 ± 0.025 | 0.533 ± 0.06 | 0.409 ± 0.0061 | 0.361 ± 0.011
CCN1CCN(c2cc3c(cc2F)c(=O)c(C(=O)O)cn3C2CC2)CC1 [Enrofloxacin] | 0.04133 ± 0.00021 | 0.0446 ± 0.0089 | 0.0393 ± 0.00035 | 0.0406 ± 0.0012 | 0.0391 ± 0.0002 | 0.0419 ± 0.0033 | 0.0465 ± 0.0016 | 0.0466 ± 0.0016 | 0.0496 ± 0.00083 | 0.0487 ± 0.0006 | 0.0543 ± 0.0025 | 0.05387 ± 0.00035 | 0.0522 ± 0.001
O=c1oc2ccccc2c(O)c1Cc1c(O)c2ccccc2oc1=O [Dicumarol] | 0.178 ± 0.001 | 0.159 ± 0.0018 | 0.1609 ± 0.0012 | 0.149 ± 0.0042 | 0.0997 ± 0.0013 | 0.126 ± 0.0032 | 0.289 ± 0.049 | 0.262 ± 0.049 | 0.18 ± 0.014 | 0.199 ± 0.046 | 0.191 ± 0.025 | 0.128 ± 0.022 | 0.0655 ± 0.0074
CC(C)NCC(O)c1cc(O)cc(O)c1 (configuration not stated) [Metaproterenol sulfate, orciprenaline sulfate] | 0.247 ± 0.0097 | 0.291 ± 0.0065 | 0.268 ± 0.01 | 0.2 ± 0.03 | 0.185 ± 0.011 | 0.144 ± 0.0048 | 0.283 ± 0.046 | 0.346 ± 0.019 | 0.177 ± 0.013 | 0.183 ± 0.015 | 0.635 ± 0.09 | 0.411 ± 0.011 | 0.352 ± 0.029
Nc1ccc(C(=O)NCC(=O)O)cc1 [Aminohippuric acid] | 0.246 ± 0.011 | 0.297 ± 0.018 | 0.2604 ± 0.0024 | 0.186 ± 0.022 | 0.189 ± 0.006 | 0.138 ± 0.0027 | 0.372 ± 0.047 | 0.464 ± 0.01 | 0.208 ± 0.0093 | 0.234 ± 0.0072 | 0.6256 ± 0.0055 | 0.408 ± 0.015 | 0.3487 ± 0.0013
CCN(CC)CCNC(=O)c1ccc(N)cc1 [Procainamide hydrochloride] | 0.239 ± 0.0037 | 0.306 ± 0.019 | 0.2558 ± 0.0023 | 0.209 ± 0.043 | 0.192 ± 0.002 | 0.141 ± 0.0042 | 0.341 ± 0.0095 | 0.42 ± 0.039 | 0.192 ± 0.015 | 0.201 ± 0.0082 | 0.634 ± 0.046 | 0.408 ± 0.01 | 0.364 ± 0.0095
CCCSc1ccc2[nH]c(NC(=O)OC)nc2c1 [Albendazole] | 0.246 ± 0.025 | 0.274 ± 0.021 | 0.255 ± 0.0036 | 0.211 ± 0.031 | 0.1462 ± 0.00096 | 0.137 ± 0.0025 | 0.41 ± 0.017 | 0.409 ± 0.033 | 0.205 ± 0.0098 | 0.25 ± 0.025 | 0.48 ± 0.013 | 0.428 ± 0.01 | 0.419 ± 0.054
Nc1c2c(nc3ccccc13)CCCC2O (racemic) [Hydroxytacrine maleate (R,S)] | 0.227 ± 0.0038 | 0.264 ± 0.028 | 0.257 ± 0.0076 | 0.202 ± 0.025 | 0.176 ± 0.0061 | 0.144 ± 0.0023 | 0.218 ± 0.012 | 0.257 ± 0.034 | 0.203 ± 0.018 | 0.205 ± 0.015 | 0.612 ± 0.088 | 0.4 ± 0.0077 | 0.352 ± 0.0099
C#C[C@]1(O)CC[C@H]2[C@@H]3CCC4=CC(=O)CC[C@@H]4[C@H]3CC[C@@]21C [Norethindrone] | 0.196 ± 0.042 | 0.221 ± 0.017 | 0.221 ± 0.012 | 0.179 ± 0.012 | 0.1044 ± 0.00092 | 0.134 ± 0.0033 | 0.286 ± 0.041 | 0.362 ± 0.058 | 0.183 ± 0.0096 | 0.21 ± 0.042 | 0.427 ± 0.016 | 0.397 ± 0.0089 | 0.233 ± 0.014
CN[C@H]1CC[C@@H](c2ccc(Cl)c(Cl)c2)c2ccccc21 [Sertraline] | 0.0407 ± 0.00036 | 0.0417 ± 0.0013 | 0.0403 ± 0.0019 | 0.0432 ± 0.0016 | 0.0393 ± 0.0007 | 0.0414 ± 0.00047 | 0.0545 ± 0.0057 | 0.0508 ± 0.0037 | 0.0504 ± 0.00093 | 0.0522 ± 0.0014 | 0.0502 ± 0.00068 | 0.392 ± 0.036 | 0.0517 ± 0.00092
CC1CC(OC(=O)c2ccccc2O)CC(C)(C)C1 (configuration not stated) [Homosalate] | 0.248 ± 0.0027 | 0.3 ± 0.005 | 0.263 ± 0.019 | 0.199 ± 0.03 | 0.18 ± 0.0023 | 0.15 ± 0.0039 | 0.202 ± 0.011 | 0.332 ± 0.052 | 0.194 ± 0.018 | 0.205 ± 0.027 | 0.543 ± 0.057 | 0.3918 ± 0.0032 | 0.332 ± 0.016
NC[C@@H]1O[C@@H](O[C@H]2[C@H](O)[C@@H](O[C@H]3O[C@H](CO)[C@@H](O)[C@H](N)[C@H]3O)[C@H](N)C[C@@H]2N)[C@@H](O)[C@H](O)[C@H]1O [Kanamycin A sulfate] | 0.247 ± 0.0031 | 0.302 ± 0.013 | 0.263 ± 0.0086 | 0.228 ± 0.016 | 0.1781 ± 0.0015 | 0.164 ± 0.0095 | 0.245 ± 0.044 | 0.404 ± 0.073 | 0.202 ± 0.0057 | 0.28 ± 0.056 | 0.495 ± 0.032 | 0.403 ± 0.008 | 0.353 ± 0.014
O=C(Nc1ccccc1)OCC(CN1CCCCC1)OC(=O)Nc1ccccc1 (configuration not stated) [Diperodon hydrochloride] | 0.193 ± 0.0045 | 0.249 ± 0.0066 | 0.259 ± 0.0044 | 0.231 ± 0.037 | 0.0876 ± 0.0038 | 0.154 ± 0.0081 | 0.235 ± 0.019 | 0.345 ± 0.065 | 0.2 ± 0.0073 | 0.223 ± 0.038 | 0.405 ± 0.02 | 0.426 ± 0.0081 | 0.243 ± 0.028
